From the antibiotic and cytotoxicity screens of Wong et al. (2023) come the findings set out here.

SMILES strings stand for the structures. The whole screen tested about 39,000 compounds, of which about 3,300 (8.5%) were called active. Shown is part of a subset that was picked to be rich in actives.

This test concerns HepG2. In words: cytotoxicity call (relative viability < 0.9). As to conditions: 10 µM.
For the compound `O=C(C[C@@H]1CC[C@H](NC(=O)c2ccc(F)cc2)[C@@H](CO)O1)NCc1ccncn1`, the cytotoxicity call was “inactive”.

`Cc1ccc(S(=O)(=O)N(C)C[C@@H]2Oc3ccc(NS(C)(=O)=O)cc3CC(=O)N([C@@H](C)CO)C[C@H]2C)cc1`: the cytotoxicity call is “inactive”.

As to `O=C(O)CCN1CCCC1=O`, the cytotoxicity call is “inactive”.

Consider `C[C@H](CO)N1C[C@H](C)[C@H](CN(C)CC2CCCCC2)Oc2c(NC(=O)Nc3ccc(C(F)(F)F)cc3)cccc2C1=O`, for which the cytotoxicity call was “inactive”.

As for `COC(=O)C[C@@H]1C[C@@H](C)[C@@H]2C(=O)c3c(O)c4c(c(O)c3C(=O)[C@@H]2[C@@H]1O)[C@H]1C[C@@H](O)[C@@]4(O)[C@@H](C)O1`, the cytotoxicity call is “active”.

`Cc1ccc(S(=O)(=O)Nc2ccc3c(c2)C(=O)N([C@H](C)CO)C[C@@H](C)[C@H](CN(C)Cc2ccc4c(c2)OCO4)OCCCC[C@H](C)O3)cc1`: the cytotoxicity call is “active”.

With `C[C@@H]1CN([C@H](C)CO)C(=O)c2cccc(NS(=O)(=O)c3ccc(F)cc3)c2O[C@H]1CN(C)C(=O)Nc1cccc2ccccc12`, the cytotoxicity call was “inactive”.

For the compound `C[C@H](CO)N1C[C@H](C)[C@@H](CN(C)Cc2ccc(Cl)c(Cl)c2)OCCCC[C@H](C)Oc2ccc(NC(=O)Nc3ccccc3)cc2C1=O`, the cytotoxicity call is “active”.

As for `Cc1cc(=O)oc2cc(O[C@H]3O[C@@H](CO)[C@@H](O)[C@@H](O)[C@@H]3O)ccc12`, the cytotoxicity call was “inactive”.

For `C[C@H]1CN([C@@H](C)CO)C(=O)Cc2cc(NC(=O)Nc3ccc(C(F)(F)F)cc3)ccc2O[C@@H]1CN(C)C(=O)Nc1ccc2c(c1)OCO2`, the cytotoxicity call was “inactive”.

On to `C[C@H](CO)N1C[C@H](C)[C@H](CN(C)Cc2ccc(Oc3ccccc3)cc2)Oc2c(NC(=O)Nc3ccccc3)cccc2C1=O`, for which the cytotoxicity call was “inactive”.

As to `Cc1ccc(S[C@]2(C(=O)NC(C)C)CC(=O)N(Cc3ccccc3C(F)(F)F)[C@@H]2c2ccc(CO)cc2I)cc1`, the cytotoxicity call is “inactive”.

With `C[C@@H]1CCCCO[C@@H](CN(C)Cc2ccc3c(c2)OCO3)[C@@H](C)CN([C@H](C)CO)C(=O)c2cc(NC(=O)Nc3cccc4ccccc34)ccc2O1`, the cytotoxicity call is “inactive”.

As for `COc1ccc([C@H]([C@@H](O)Cc2ccccc2)N(CC#C[C@@H](O[Si](c2ccccc2)(c2ccccc2)C(C)(C)C)c2ccccc2)[C@@H](Cc2ccccc2)C(OC)OC)cc1`, the cytotoxicity call was “inactive”.

On to `C[C@H](N)c1ccc(Cl)cc1`, for which the cytotoxicity call was “inactive”.

With `CCC[C@@H](O)C#Cc1cnc2c(c1)C(=O)N([C@H](C)CO)C[C@H](C)[C@H](CN(C)S(=O)(=O)c1cccs1)O2`, the cytotoxicity call is “inactive”.

With `C[C@@H]1CN([C@H](C)CO)C(=O)Cc2cc(NS(C)(=O)=O)ccc2O[C@@H]1CN(C)Cc1ccc(C(F)(F)F)cc1`, the cytotoxicity call is “inactive”.

As to `C[C@@H]1CCCCO[C@H](CN(C)S(=O)(=O)c2ccc(Cl)cc2)[C@@H](C)CN([C@@H](C)CO)C(=O)c2cc(NS(=O)(=O)c3cccs3)ccc2O1`, the cytotoxicity call was “inactive”.

Take `COc1ccc(CN(C)C[C@@H]2OCCCC[C@H](C)Oc3ccc(NC(=O)Nc4ccc5c(c4)OCO5)cc3C(=O)N([C@@H](C)CO)C[C@@H]2C)cc1`: the cytotoxicity call is “inactive”.

As for `C[C@@H]1CN([C@@H](C)CO)C(=O)Cc2cc(NS(=O)(=O)c3ccccc3)ccc2O[C@@H]1CN(C)Cc1ccc(-c2ccccc2)cc1`, the cytotoxicity call was “active”.

For the compound `O=C(CCCN1CCN(c2ccccn2)CC1)c1ccc(F)cc1`, the cytotoxicity call is “inactive”.

For the compound `C[C@@H](O)[C@@H](Nc1ncnc2ccccc12)C(=O)O`, the cytotoxicity call is “inactive”.

In the case of `Cc1ccc(S(=O)(=O)N(C)C[C@H]2Oc3ccc(NC(=O)NC(C)C)cc3C(=O)N([C@@H](C)CO)C[C@@H]2C)cc1`, the cytotoxicity call was “inactive”.

`CCNC(=O)c1cc2c(c(-c3cccc(-c4cc5ccccc5o4)c3)n1)[C@@H](CCO)N(C(=O)NC(C)C)C2`: the cytotoxicity call is “inactive”.

For the compound `C[C@H]1CCCCO[C@@H](CN(C)CC2CCCCC2)[C@@H](C)CN([C@@H](C)CO)C(=O)c2cc(NC(=O)Nc3ccc(F)cc3)ccc2O1`, the cytotoxicity call was “active”.

For `COc1ccccc1C(=O)Nc1ccc2c(c1)C(=O)N(C)[C@H]1CC[C@@H](CC(=O)NCc3ccc(Cl)c(Cl)c3)O[C@@H]1CO2`, the cytotoxicity call is “active”.

Regarding `C[C@@H]1CN([C@H](C)CO)C(=O)c2cc(NC(=O)Nc3ccc(F)cc3)ccc2O[C@@H](C)CCCCO[C@H]1CN(C)Cc1ccncc1`, the cytotoxicity call was “inactive”.

For `C[C@@H]1CN([C@H](C)CO)C(=O)Cc2cc(NC(=O)Nc3ccc(C(F)(F)F)cc3)ccc2O[C@@H]1CN(C)C(=O)Nc1ccc(F)cc1`, the cytotoxicity call was “active”.

As for `Cc1ccc(S(=O)(=O)N(C)C[C@H]2OCCCC[C@H](C)Oc3ccc(NS(=O)(=O)c4ccc(F)cc4)cc3C(=O)N([C@@H](C)CO)C[C@@H]2C)cc1`, the cytotoxicity call is “inactive”.

Take `C[C@@H]1CN([C@H](C)CO)C(=O)c2cc(NC(=O)Cn3cnnn3)ccc2O[C@H]1CN(C)S(=O)(=O)c1cccs1`: the cytotoxicity call was “inactive”.

For `COc1ccc(S(=O)(=O)Nc2ccc3c(c2)C(=O)N([C@@H](C)CO)C[C@@H](C)[C@H](CN(C)C(=O)Nc2ccccc2)OCCCC[C@@H](C)O3)cc1`, the cytotoxicity call was “inactive”.

Consider `C[C@@H]1CN([C@@H](C)CO)C(=O)c2cc(NC(=O)C3CC3)ccc2O[C@@H]1CN(C)Cc1ccc(-c2ccccc2)cc1`, for which the cytotoxicity call is “inactive”.

Regarding `C[C@@H]1CN([C@@H](C)CO)C(=O)c2cccc(NS(=O)(=O)c3ccccc3)c2O[C@H]1CN(C)Cc1ccc(-c2ccccc2)cc1`, the cytotoxicity call was “inactive”.

For `C[C@H]1CN([C@@H](C)CO)C(=O)Cc2cc(NC(=O)C3CC3)ccc2O[C@@H]1CN(C)S(=O)(=O)c1ccccc1`, the cytotoxicity call is “inactive”.

Turning to `O=C(O)CC[C@H]1CCCCN1`, the cytotoxicity call is “inactive”.

As for `C[C@@H]1CN([C@@H](C)CO)C(=O)c2cc(NS(=O)(=O)c3cn(C)cn3)ccc2O[C@@H]1CN(C)Cc1ccc(C(=O)Nc2ccccc2N)cc1`, the cytotoxicity call was “inactive”.

Turning to `C[C@@H]1CCCCO[C@H](CN(C)C(=O)c2ccccc2)[C@H](C)CN([C@@H](C)CO)C(=O)c2cc(NS(=O)(=O)c3ccc(F)cc3)ccc2O1`, the cytotoxicity call is “inactive”.

As to `C[C@H](CO)N1C[C@H](C)[C@H](CN(C)S(=O)(=O)c2cccs2)Oc2ccc(NC(=O)Cn3cnnn3)cc2C1=O`, the cytotoxicity call was “inactive”.

In the case of `CCS(=O)(=O)N1CC[C@]2(CC1)CN([C@H](CO)c1[nH]c3cc(ccc3c12)OC)C(=O)c1ccc(cc1)F`, the cytotoxicity call is “inactive”.
